Data: paper PMC7862700, “An all-to-all approach to the identification of sequence-specific readers for epigenetic DNA modifications on cytosine”

Legend:
Experiment in all cases: DAPPL (digital affinity profiling via proximity ligation, sequencing); 10 mM Tris-HCl pH 7.5, 50 mM NaCl, 1 mM DTT, 4% glycerol, room temperature, 30 min; GST-TFs on glutathione beads, 16-mer random dsDNA library, 0.1% formaldehyde crosslink after washing; high values mean tight binding
FLI1 = molecular target: T1, FLI1 (Homo sapiens, UniProt Q01543 1-452); settings: protein: recombinant; tags: N-terminal GST; dsDNA, one strand shown
T1 sequence: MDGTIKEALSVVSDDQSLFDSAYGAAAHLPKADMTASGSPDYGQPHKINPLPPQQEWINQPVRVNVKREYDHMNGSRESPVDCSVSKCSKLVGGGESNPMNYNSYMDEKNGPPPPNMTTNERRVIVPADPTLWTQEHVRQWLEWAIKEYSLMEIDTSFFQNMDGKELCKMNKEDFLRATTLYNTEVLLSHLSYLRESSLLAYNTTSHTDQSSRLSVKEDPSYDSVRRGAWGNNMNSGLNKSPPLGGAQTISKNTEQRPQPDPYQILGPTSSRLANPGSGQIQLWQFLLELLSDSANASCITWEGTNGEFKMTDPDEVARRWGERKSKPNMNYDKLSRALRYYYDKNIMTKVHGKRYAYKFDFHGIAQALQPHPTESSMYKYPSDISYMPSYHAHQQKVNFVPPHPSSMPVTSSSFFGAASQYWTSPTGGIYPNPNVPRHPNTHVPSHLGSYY
Summary of the method: (§1)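 Human transcription factors were made in yeast as GST fusions, captured on glutathione beads and barcoded with DNA. With a tag-only sample included, the pool was incubated with 200 nmole of a random double-stranded 16-mer DNA library in Tris/NaCl/DTT/glycerol buffer at room temperature for 30 min, then crosslinked with 0.1% formaldehyde after washing, ligated by proximity, amplified and sequenced. For binding signal, each hexamer's read frequency for a factor is divided by its frequency for the tag-only sample.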

ELK1 = molecular target: T2, ELK1 (Homo sapiens, UniProt P19419 1-428); settings: protein: recombinant; tags: N-terminal GST; dsDNA, one strand shown
T2 sequence: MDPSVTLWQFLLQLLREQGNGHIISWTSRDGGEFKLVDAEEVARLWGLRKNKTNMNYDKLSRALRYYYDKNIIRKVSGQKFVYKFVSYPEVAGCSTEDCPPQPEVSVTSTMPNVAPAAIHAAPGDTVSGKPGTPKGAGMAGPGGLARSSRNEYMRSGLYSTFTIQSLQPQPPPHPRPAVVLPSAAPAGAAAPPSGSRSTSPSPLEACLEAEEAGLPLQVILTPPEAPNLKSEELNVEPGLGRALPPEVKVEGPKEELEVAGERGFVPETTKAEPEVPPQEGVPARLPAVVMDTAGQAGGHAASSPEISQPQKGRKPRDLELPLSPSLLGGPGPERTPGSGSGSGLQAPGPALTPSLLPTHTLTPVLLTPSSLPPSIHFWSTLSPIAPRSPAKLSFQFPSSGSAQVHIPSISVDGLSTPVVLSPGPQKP
Summary of the method: as §1

GABPA = molecular target: T3, GABPA (Homo sapiens, UniProt Q06546 1-454); settings: protein: recombinant; tags: N-terminal GST; dsDNA, one strand shown
T3 sequence: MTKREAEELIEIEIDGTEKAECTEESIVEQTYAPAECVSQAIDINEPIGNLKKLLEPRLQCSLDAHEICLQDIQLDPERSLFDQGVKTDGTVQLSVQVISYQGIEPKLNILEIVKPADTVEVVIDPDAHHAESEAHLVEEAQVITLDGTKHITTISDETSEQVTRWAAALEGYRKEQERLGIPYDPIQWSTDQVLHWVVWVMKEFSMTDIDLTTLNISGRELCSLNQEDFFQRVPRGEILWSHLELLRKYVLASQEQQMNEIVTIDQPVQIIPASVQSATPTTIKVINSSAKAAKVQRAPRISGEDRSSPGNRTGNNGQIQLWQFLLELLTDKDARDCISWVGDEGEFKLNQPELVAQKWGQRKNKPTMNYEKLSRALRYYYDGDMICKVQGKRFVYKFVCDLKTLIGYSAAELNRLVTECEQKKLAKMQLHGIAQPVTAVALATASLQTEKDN
Summary of the method: as §1

ERG = molecular target: T4, ERG (Homo sapiens, UniProt P11308 1-479); settings: protein: recombinant; tags: N-terminal GST; dsDNA, one strand shown
T4 sequence: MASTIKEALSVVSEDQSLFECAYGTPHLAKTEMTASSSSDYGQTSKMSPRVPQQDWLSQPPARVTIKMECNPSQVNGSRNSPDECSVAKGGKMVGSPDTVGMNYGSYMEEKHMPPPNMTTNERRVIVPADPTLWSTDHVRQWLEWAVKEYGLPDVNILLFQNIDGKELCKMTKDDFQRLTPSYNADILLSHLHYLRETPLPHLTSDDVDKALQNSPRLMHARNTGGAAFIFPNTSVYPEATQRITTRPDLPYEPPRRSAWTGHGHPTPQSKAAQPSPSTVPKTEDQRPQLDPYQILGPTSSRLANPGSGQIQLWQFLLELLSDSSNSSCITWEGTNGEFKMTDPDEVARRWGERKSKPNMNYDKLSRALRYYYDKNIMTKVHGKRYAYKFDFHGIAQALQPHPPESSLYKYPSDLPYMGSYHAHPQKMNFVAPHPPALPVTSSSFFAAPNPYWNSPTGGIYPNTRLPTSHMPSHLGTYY
Summary of the method: as §1

ELF1 = ELF1 (Homo sapiens, UniProt P32519 1-619); settings: protein: recombinant; tags: N-terminal GST; dsDNA, one strand shown
Summary of the method: as §1

EHF = molecular target: T5, EHF (Homo sapiens, UniProt Q9NZC4 1-300); settings: protein: recombinant; tags: N-terminal GST; dsDNA, one strand shown
T5 sequence: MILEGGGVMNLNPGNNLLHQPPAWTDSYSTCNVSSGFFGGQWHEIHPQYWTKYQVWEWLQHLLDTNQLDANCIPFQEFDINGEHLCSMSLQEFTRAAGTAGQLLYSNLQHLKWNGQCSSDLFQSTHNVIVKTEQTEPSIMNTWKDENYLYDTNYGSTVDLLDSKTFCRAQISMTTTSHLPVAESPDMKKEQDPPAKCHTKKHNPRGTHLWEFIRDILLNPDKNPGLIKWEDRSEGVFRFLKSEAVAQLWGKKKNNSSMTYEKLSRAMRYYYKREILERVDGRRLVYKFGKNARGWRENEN
Summary of the method: as §1

SPI1 = SPI1 (Homo sapiens, UniProt P17947 1-270); settings: protein: recombinant; tags: N-terminal GST; dsDNA, one strand shown
Summary of the method: as §1

SPIB = SPIB (Homo sapiens, UniProt Q01892 1-262); settings: protein: recombinant; tags: N-terminal GST; dsDNA, one strand shown
Summary of the method: as §1

ELK3 = molecular target: T6, ELK3 (Homo sapiens, UniProt P41970 1-407); settings: protein: recombinant; tags: N-terminal GST; dsDNA, one strand shown
T6 sequence: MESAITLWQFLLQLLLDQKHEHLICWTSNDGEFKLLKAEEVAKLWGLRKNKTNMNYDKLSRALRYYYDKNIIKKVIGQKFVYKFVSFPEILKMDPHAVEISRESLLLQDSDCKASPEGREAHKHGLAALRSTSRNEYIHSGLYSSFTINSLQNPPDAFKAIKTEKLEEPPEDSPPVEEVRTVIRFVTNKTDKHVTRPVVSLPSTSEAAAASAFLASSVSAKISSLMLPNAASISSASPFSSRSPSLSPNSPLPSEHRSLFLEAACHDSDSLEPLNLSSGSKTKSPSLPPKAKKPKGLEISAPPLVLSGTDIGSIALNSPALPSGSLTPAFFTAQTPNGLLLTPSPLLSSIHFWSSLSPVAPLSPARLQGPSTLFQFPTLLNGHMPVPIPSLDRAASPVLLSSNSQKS
Summary of the method: as §1

FEV = molecular target: T7, FEV (Homo sapiens, UniProt Q99581 1-238); settings: protein: recombinant; tags: N-terminal GST; dsDNA, one strand shown
T7 sequence: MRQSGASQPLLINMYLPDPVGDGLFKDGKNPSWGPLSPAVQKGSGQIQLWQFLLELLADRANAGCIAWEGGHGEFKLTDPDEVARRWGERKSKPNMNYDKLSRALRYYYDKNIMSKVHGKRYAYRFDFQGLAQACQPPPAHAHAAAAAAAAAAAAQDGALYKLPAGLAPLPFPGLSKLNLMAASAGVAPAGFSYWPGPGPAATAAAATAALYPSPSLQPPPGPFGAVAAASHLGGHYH
Summary of the method: as §1

ETV5 = ETV5 (Homo sapiens, UniProt P41161 1-510); settings: protein: recombinant; tags: N-terminal GST; dsDNA, one strand shown
Summary of the method: as §1

HSF1 = HSF1 (Homo sapiens, UniProt Q00613 1-529); settings: protein: recombinant; tags: N-terminal GST; chain copies: 3; dsDNA, one strand shown
Summary of the method: as §1

SPIC = molecular target: T8, SPIC (Homo sapiens, UniProt Q8N5J4 1-248); settings: protein: recombinant; tags: N-terminal GST; dsDNA, one strand shown
T8 sequence: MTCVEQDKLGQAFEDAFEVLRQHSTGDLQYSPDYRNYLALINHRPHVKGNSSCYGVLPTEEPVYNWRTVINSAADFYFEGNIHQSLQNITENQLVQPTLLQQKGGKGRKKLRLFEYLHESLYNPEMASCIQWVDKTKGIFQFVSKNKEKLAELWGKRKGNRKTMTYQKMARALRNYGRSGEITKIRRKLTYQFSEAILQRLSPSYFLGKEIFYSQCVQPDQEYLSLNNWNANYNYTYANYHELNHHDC
Summary of the method: as §1

ELF4 = ELF4 (Homo sapiens, UniProt Q99607 1-663); settings: protein: recombinant; tags: N-terminal GST; dsDNA, one strand shown
Summary of the method: as §1

ELK4 = molecular target: T9, ELK4 (Homo sapiens, UniProt P28324-2 1-405); settings: protein: recombinant; tags: N-terminal GST; dsDNA, one strand shown
T9 sequence: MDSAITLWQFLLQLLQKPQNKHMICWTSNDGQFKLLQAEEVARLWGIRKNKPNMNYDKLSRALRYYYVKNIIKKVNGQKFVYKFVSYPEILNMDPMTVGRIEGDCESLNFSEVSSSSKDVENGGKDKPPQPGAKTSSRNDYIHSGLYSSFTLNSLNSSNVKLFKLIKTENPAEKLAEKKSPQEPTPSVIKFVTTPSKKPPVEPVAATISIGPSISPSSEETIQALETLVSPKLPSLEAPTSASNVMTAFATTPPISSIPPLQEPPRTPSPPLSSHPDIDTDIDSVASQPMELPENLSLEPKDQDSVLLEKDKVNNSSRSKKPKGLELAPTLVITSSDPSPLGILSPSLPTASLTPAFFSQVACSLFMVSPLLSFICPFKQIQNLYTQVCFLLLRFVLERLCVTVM
Summary of the method: as §1

ELF3 = molecular target: T10, ELF3 (Homo sapiens, UniProt P78545 1-371); settings: protein: recombinant; tags: N-terminal GST; dsDNA, one strand shown
T10 sequence: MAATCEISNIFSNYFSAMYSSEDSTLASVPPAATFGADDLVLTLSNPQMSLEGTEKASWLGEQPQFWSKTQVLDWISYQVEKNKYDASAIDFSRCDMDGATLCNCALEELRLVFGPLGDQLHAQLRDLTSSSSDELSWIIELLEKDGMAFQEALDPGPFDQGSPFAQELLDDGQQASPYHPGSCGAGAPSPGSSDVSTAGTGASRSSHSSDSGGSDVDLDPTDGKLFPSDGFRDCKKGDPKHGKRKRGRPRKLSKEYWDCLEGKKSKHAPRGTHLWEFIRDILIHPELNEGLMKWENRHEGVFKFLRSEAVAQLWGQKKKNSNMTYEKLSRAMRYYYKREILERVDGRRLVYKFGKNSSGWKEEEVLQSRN
Summary of the method: as §1

ETV1 = ETV1 (Homo sapiens, UniProt P50549 1-477); settings: protein: recombinant; tags: N-terminal GST; dsDNA, one strand shown
Summary of the method: as §1

HSF1, sequence (Q00613 whole entry): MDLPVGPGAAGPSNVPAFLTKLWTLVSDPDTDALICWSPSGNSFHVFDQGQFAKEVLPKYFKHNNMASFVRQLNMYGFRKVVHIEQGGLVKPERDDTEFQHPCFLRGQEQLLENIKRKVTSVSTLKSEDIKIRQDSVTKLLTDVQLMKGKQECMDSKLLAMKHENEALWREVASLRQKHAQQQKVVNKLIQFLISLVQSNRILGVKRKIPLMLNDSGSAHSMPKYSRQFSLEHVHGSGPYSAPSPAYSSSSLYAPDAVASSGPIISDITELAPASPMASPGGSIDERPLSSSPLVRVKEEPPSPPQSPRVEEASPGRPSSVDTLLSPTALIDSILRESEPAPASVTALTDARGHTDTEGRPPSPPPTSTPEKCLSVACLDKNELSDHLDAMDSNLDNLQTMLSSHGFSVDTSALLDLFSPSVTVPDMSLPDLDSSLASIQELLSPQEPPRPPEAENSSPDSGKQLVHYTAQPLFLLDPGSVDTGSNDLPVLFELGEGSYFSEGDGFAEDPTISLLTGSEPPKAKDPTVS
ELF4, sequence (Q99607 whole entry): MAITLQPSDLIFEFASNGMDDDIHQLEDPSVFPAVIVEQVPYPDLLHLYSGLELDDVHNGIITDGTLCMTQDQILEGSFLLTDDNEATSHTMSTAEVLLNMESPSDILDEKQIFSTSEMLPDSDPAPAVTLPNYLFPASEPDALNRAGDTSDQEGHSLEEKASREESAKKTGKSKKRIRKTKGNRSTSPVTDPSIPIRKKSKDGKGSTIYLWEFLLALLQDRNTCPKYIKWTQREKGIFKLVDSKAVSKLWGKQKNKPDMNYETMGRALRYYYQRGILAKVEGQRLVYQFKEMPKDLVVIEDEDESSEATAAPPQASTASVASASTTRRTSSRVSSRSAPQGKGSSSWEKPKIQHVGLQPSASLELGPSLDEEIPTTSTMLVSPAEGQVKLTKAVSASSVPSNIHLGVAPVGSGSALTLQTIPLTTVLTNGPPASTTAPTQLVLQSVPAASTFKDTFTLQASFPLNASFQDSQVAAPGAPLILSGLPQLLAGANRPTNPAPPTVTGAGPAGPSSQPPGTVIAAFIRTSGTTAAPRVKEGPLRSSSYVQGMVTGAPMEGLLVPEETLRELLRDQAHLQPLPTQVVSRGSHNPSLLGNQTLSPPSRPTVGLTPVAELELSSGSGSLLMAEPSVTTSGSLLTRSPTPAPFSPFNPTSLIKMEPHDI
SPIB, sequence (Q01892 whole entry): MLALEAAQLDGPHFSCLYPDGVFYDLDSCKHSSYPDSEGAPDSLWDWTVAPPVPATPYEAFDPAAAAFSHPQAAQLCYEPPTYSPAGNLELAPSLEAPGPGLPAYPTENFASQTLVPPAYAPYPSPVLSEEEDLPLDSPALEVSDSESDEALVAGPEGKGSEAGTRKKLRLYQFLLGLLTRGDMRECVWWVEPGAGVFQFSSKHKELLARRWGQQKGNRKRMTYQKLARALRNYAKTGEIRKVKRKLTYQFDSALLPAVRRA
ETV1, sequence (P50549 whole entry): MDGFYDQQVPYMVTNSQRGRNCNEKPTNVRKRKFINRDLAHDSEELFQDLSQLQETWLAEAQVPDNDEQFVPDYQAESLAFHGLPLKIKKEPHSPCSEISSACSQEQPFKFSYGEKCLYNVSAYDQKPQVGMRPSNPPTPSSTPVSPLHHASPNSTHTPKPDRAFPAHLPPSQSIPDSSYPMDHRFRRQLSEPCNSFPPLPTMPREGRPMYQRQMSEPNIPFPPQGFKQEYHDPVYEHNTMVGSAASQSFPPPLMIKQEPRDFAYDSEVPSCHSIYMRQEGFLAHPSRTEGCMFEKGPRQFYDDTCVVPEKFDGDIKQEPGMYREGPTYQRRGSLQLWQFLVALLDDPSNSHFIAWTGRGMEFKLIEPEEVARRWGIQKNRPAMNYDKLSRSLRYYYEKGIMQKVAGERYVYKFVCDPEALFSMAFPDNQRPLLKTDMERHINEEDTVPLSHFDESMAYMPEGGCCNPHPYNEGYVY
ETV5, sequence (P41161 whole entry): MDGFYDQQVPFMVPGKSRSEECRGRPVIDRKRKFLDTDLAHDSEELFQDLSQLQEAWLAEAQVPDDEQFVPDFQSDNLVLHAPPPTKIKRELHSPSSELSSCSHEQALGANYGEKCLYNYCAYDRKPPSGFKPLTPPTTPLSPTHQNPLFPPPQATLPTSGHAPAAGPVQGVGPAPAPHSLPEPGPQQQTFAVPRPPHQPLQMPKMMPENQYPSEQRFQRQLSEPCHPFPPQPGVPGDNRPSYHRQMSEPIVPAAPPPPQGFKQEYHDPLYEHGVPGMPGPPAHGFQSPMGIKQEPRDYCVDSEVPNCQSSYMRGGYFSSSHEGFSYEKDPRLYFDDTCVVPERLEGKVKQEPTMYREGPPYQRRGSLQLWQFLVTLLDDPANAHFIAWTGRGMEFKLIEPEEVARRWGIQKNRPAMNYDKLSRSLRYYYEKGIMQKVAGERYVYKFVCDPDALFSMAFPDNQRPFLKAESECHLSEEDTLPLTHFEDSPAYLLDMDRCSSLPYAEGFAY
ELF1, sequence (P32519 whole entry): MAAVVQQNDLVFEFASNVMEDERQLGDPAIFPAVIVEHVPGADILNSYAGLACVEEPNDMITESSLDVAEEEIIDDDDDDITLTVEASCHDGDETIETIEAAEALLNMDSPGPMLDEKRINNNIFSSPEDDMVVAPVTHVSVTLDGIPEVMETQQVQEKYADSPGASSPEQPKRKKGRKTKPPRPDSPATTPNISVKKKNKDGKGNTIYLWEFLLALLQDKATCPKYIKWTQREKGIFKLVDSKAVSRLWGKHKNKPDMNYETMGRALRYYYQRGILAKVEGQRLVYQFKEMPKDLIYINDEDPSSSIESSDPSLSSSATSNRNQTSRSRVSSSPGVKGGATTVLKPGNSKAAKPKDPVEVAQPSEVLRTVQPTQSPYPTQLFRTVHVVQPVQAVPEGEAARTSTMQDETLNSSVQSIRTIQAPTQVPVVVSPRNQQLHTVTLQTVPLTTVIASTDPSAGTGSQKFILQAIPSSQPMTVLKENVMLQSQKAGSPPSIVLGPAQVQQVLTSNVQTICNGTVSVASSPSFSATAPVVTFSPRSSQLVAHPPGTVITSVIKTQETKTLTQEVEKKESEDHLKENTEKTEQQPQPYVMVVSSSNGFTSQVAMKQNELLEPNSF

GTGCTA
binding signal (FLI1): 1.11 fold enrichment (6-mer frequency, TF over GST control)
binding signal (ELK1): 1.09 fold enrichment (6-mer frequency, TF over GST control)
binding signal (GABPA): 1.04 fold enrichment (6-mer frequency, TF over GST control)
binding signal (ERG): 1.09 fold enrichment (6-mer frequency, TF over GST control)
binding signal (ELF1): 1.12 fold enrichment (6-mer frequency, TF over GST control)
binding signal (EHF): 1.03 fold enrichment (6-mer frequency, TF over GST control)
binding signal (SPI1): 1.25 fold enrichment (6-mer frequency, TF over GST control)
binding signal (SPIB): 1.1 fold enrichment (6-mer frequency, TF over GST control)
binding signal (ELK3): 1.14 fold enrichment (6-mer frequency, TF over GST control)
binding signal (FEV): 1.11 fold enrichment (6-mer frequency, TF over GST control)
binding signal (ETV5): 1.16 fold enrichment (6-mer frequency, TF over GST control)
binding signal (HSF1): 1.07 fold enrichment (6-mer frequency, TF over GST control)
binding signal (SPIC): 1.17 fold enrichment (6-mer frequency, TF over GST control)
binding signal (ELF4): 1.07 fold enrichment (6-mer frequency, TF over GST control)
binding signal (ELK4): 1.08 fold enrichment (6-mer frequency, TF over GST control)
binding signal (ELF3): 1.12 fold enrichment (6-mer frequency, TF over GST control)
binding signal (ETV1): 1.1 fold enrichment (6-mer frequency, TF over GST control)
